Compounds without any hit were thinned out: in the full panel of roughly 83,000, 20% have a hit.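 Growth was measured after 48 h exposure to one concentration of compound in 96-well plates. Values under 10 count as active.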 Activity calls are given as the source filed them.
Columns and labels:
Assay in all cases: NCI-60 one-dose screen, 48 h (100 = growth as untreated, 0 = no growth, -100 = all killed)
Settings in all cases: 10 µM unless noted
HCT-15 colon = tested on: HCT-15 colon
HT29 colon = tested on: HT29 colon
SNB-75 CNS = tested on: SNB-75 CNS
SNB-19 CNS = tested on: SNB-19 CNS
U251 CNS = tested on: U251 CNS
PC-3 prostate = tested on: PC-3 prostate
UACC-62 melanoma = tested on: UACC-62 melanoma
LOX IMVI melanoma = tested on: LOX IMVI melanoma
SK-MEL-28 melanoma = tested on: SK-MEL-28 melanoma
SK-MEL-5 melanoma = tested on: SK-MEL-5 melanoma

Measured: growth

Cc1ccc(-c2nc3ccc(Cl)cc3c(=O)n2N2C(=O)CSC2c2ccccc2Cl)cc1 (stereo not drawn)
inactive: HCT-15 colon 86.9% | HT29 colon 83.7% | SNB-75 CNS 36.1% | SNB-19 CNS 75.2% | U251 CNS 22.3% | PC-3 prostate 70.6% | UACC-62 melanoma 77.3% | LOX IMVI melanoma 89.1% | SK-MEL-28 melanoma 98.6%

COc1cc2c(cc1-c1c(C)noc1C)ncc1nc(C3CCC(F)(F)CC3)n([C@@H](C)COC(F)F)c12
inactive: HCT-15 colon 13.4% | HT29 colon 18.7% | SNB-75 CNS 23.4% | SNB-19 CNS 53.4% | U251 CNS 50.5% | PC-3 prostate 36.7% | UACC-62 melanoma 20.2% | LOX IMVI melanoma 11% | SK-MEL-28 melanoma 47.3%

COc1ccc(-c2cc(-c3cccs3)n(N=O)c(=O)c2C#N)cc1
inactive: HCT-15 colon 129% | HT29 colon 107% | SNB-75 CNS 88.9% | SNB-19 CNS 99.1% | U251 CNS 112% | PC-3 prostate 104% | UACC-62 melanoma 95.4% | LOX IMVI melanoma 96.3%

COc1ccc(C(=O)c2ccc(C)cc2)c(OC)c1OC
inactive: HCT-15 colon 50.1% | HT29 colon 27% | SNB-75 CNS 64.7% | SNB-19 CNS 79.4% | U251 CNS 60.9% | PC-3 prostate 86.9% | UACC-62 melanoma 67.6% | LOX IMVI melanoma 83.6% | SK-MEL-28 melanoma 85%

Cn1c2c(Cl)c(Cl)ccc2c2c(C#N)c[nH]c(=O)c21
inactive: HCT-15 colon 99% | HT29 colon 99.5% | SNB-75 CNS 91.9% | SNB-19 CNS 97.3% | U251 CNS 101% | PC-3 prostate 74.3% | UACC-62 melanoma 93.4% | LOX IMVI melanoma 91.9% | SK-MEL-28 melanoma 114%

CC(=O)c1c(C)[nH]c(-c2nc3ccc(N4CCN(C)CC4)cc3[nH]2)c1-c1ccc(OCC2CCOCC2)cc1
active: HCT-15 colon 5.23% | HT29 colon 8.59% | SNB-75 CNS -9.92% | SK-MEL-5 melanoma -1.59%
inactive: SNB-19 CNS 42.7% | U251 CNS 48.2% | PC-3 prostate 40.4% | SK-MEL-28 melanoma 45.7%

Oc1cccc2ccc(N/N=C/c3cc(CN4CCCCC4)c(O)c4ncccc34)nc12
inactive: HCT-15 colon 20.6% | HT29 colon 14.7% | SNB-75 CNS 27.4% | SNB-19 CNS 19.9%
active: U251 CNS -1.42% | PC-3 prostate 5.8% | UACC-62 melanoma 8.94% | LOX IMVI melanoma -58.4%

Cn1nc(-c2ccccc2)c2c(-c3ccccc3)onc2c1=O
inactive: HCT-15 colon 38.3% | SNB-75 CNS 20.9% | SNB-19 CNS 34.3% | U251 CNS 25.2% | PC-3 prostate 32.4% | UACC-62 melanoma 38.1% | LOX IMVI melanoma 53.4% | SK-MEL-28 melanoma 74.5%
active: HT29 colon 1.6%

COc1ccc2c(c1)C/C(=C\c1cc(-c3cc(OC)c(OC)c(OC)c3)n[nH]1)C2=O
inactive: HCT-15 colon 91.1% | HT29 colon 89.3% | SNB-75 CNS 78.4% | SNB-19 CNS 91.9% | U251 CNS 92.3% | PC-3 prostate 56% | SK-MEL-5 melanoma 75.5% | SK-MEL-28 melanoma 99.3%

NS(=O)(=O)c1ccc(CCNC(=O)/C=C/c2ccc(Cl)cc2)cc1
inactive: HCT-15 colon 98.5% | HT29 colon 95.7% | SNB-75 CNS 85.2% | SNB-19 CNS 99% | U251 CNS 97.8% | PC-3 prostate 87.1% | UACC-62 melanoma 104% | LOX IMVI melanoma 99.1% | SK-MEL-28 melanoma 104%

C=C(C)[C@@H]1CC[C@]2(C)[C@H](CC[C@@H]3[C@H]4[C@H]5OC[C@@]4(CCC5(C)C)CC[C@]32C)[C@@]1(C)CCCN
inactive: SNB-75 CNS 95.2% | SNB-19 CNS 94.2% | PC-3 prostate 64% | UACC-62 melanoma 98.5%
active: HCT-15 colon -79.6% | HT29 colon 6.05% | U251 CNS -19.2%

CCOC(=O)C1OC1(c1ccccc1)c1ccccc1 (stereo not drawn)
inactive: HCT-15 colon 109% | HT29 colon 107% | SNB-75 CNS 108% | SNB-19 CNS 107% | U251 CNS 100% | PC-3 prostate 98.7% | UACC-62 melanoma 98% | LOX IMVI melanoma 113% | SK-MEL-28 melanoma 119%

COc1ccc(-c2cc(/C=C/C(=O)c3ccc(OC)c(OC)c3)[nH]n2)cc1
active: HT29 colon 1.11% | SNB-75 CNS 9.56% | U251 CNS 4.42% | PC-3 prostate 4.36%
inactive: HCT-15 colon 12.5% | SNB-19 CNS 27% | SK-MEL-5 melanoma 51.3% | SK-MEL-28 melanoma 53.9%

Cc1cc2nc3c4cc(O)ccc4n(CCN(C)C)c3nc2cc1C
active: HCT-15 colon -29.3% | HT29 colon 1.97% | SNB-75 CNS -5.77% | SNB-19 CNS 2.18% | U251 CNS 3.44% | PC-3 prostate 6.53% | SK-MEL-5 melanoma -27.4% | SK-MEL-28 melanoma -8.23%

CCCC1CCCCN1C(=O)OCC(C)C (stereo not drawn)
inactive: HCT-15 colon 108% | HT29 colon 102% | SNB-75 CNS 99.5% | SNB-19 CNS 102% | U251 CNS 103% | PC-3 prostate 96.5% | SK-MEL-5 melanoma 109% | SK-MEL-28 melanoma 113%

COC(=O)[C@]12CC[C@@H](C)[C@H](C)[C@@H]1C1=CC[C@@H]3[C@@]4(C)C[C@@H](O)OC[C@](C)(C=O)C4C(=O)C[C@@]3(C)[C@]1(C)CC2 (stereo partly drawn)
inactive: SNB-75 CNS 13.3% | SNB-19 CNS 27.1%
active: HCT-15 colon 5.82% | HT29 colon -59.3% | U251 CNS 0.219% | PC-3 prostate 5.85% | LOX IMVI melanoma -34.2%

— PubChem BioAssay (NCI)
